From PubChem BioAssay
Pf Dd2 inh: inhibitors of Plasmodium falciparum Dd2 growth | P. falciparum Dd2 growth, SYBR Green, 72 h | Potency, µM (doses to about 28.9 µM), for the others: at the top dose activity, negative = inhibition, actives largely listed as inhibitors | hit rate 4.3% among 120,000; active = well fitted inhibition curve with a large enough effect;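 also: plate controls were DMSO vehicle for no effect and reference drug for full effect; nearly all actives have a fitted effect of over 65% in size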
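Infected erythrocytes (Dd2, 0.3% parasitemia, 2.5% hematocrit final) are added to compound in RPMI-1640/Albumax II medium, grown 72 h at 37C in low oxygen, then lysed with saponin/Triton-X containing SYBR Green and read by fluorescence.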
* marks the source's active call; other numbers are inactive results; i = inactive; [ ] = dose if it differs, or a comment. The entries come from a sample that favours hits as a whole. Potency is read from the fitted curve at half-maximal effect.

SMILES	Pf Dd2 inh
O=C(c1ccc2nc[nH]c2c1)N1CCC(CO)(CCCc2ccccc2)CC1	13%
Cc1ccccc1-c1nocc1CCC(=O)O	i
COC(=O)c1ccc2nc(C[C@@H]3C[C@@H](C(C)C)[C@H](CNCc4ccccc4F)C=C3C)[nH]c2c1	4.5µM*
Cn1nccc1C(=O)NCC1Cn2cccc2CN1Cc1ccccc1 (stereo not given)	-8%
Cc1cccc(OCc2ccc(-c3nc(C#N)c(NCc4cccnc4)o3)o2)c1	7.9µM*
CNC(=O)c1noc([C@@H]2CC(F)(F)CN2Cc2cnn(C(C)C)c2)n1	50%
COCCOc1cc(C)c2c(c1C)C[C@H]([C@H](C)C(=O)NC1CCCC1)CC2	i
Cc1ccc(-c2nc3ccccc3[nH]2)cc1NC(=O)COc1cccc(C)c1C	7.1µM*
CNC(=O)Nc1ccc(C2(C(=O)NCc3ccco3)CCC2)cc1	1%
COc1ccc(C(=O)N[C@@H]2CCC[C@@H]2C(=O)N2CCCC2)cc1	-20%
COc1ccc(NC(=O)[C@@H]2COCC(=O)N2Cc2ccccc2)cc1	i
Cn1cc(CNC(=O)C[C@@H]2C[C@H]3O[C@H](CNC(=O)NCc4ccccc4)[C@@H](O)[C@H]3O2)cn1	-12%
COC(=O)CCNC(=O)C1c2ccccc2C(=O)N(CC(C)C)C12CCCCC2 (stereo not given)	-16%
c1cncc(-c2cc(-c3cccc4cc[nH]c34)cn3cncc23)c1	10µM*
O=C(N[C@@H]1CN(Cc2ccc(F)cc2Cl)C[C@H]1CO)C1CCC1	8.9µM*
Cc1ccc(NC(=O)C(=O)NCC(c2cccnc2)N2CCN(Cc3ccccc3)CC2)cc1 (stereo not given)	81%[0.594 µM]
COc1cccc(NC(=O)Cn2c(C)cc3nc4n(c(=O)c32)CCCC4)c1	i
CCCc1cc(C(=O)N2CC(=O)N(CC(C)C)CC(OCc3ccccc3F)C2)n(C)n1 (stereo not given)	-5%
CNC(=O)c1cnn2c1CN([S+](=O)([O-])c1cccc(C(F)(F)F)c1)CC2	3%
CC(C)(C)c1ccc(CN2CCN(Cc3cc4n(n3)CCNC4)CC2)cc1	-7%
O=C(O)C[C@@H]1CCN(C(=O)NC2CCCCC2)C[C@@H]1CCN1CCCCC1	i
Cc1nnc(NC(=O)NCCn2nc(-c3ccccc3)ccc2=O)s1	-12%
CC(C)c1nnc(NC(=O)CC[C@H]2NC(=O)c3ccccc3NC2=O)s1	-21%
O=C1COc2ccc(-c3ccccc3F)nc2CN1CCOc1ccccc1	-7%[44.1 µM]
COCCNc1ncccc1-c1noc([C@@H]2CCCN2C2CCC2)n1	-18%[44.1 µM]
SMILES	Pf Dd2 inh
CC(=O)Nc1ccc(CNC2(Cc3cc(CN4CCCCC4)on3)COC2)cc1	-8%[44.1 µM]
COc1ccc2cc(CN3CCC(OC)CC3)c(-c3cccc(C)c3)nc2c1	10µM*
O=C(c1ccc(F)c(Cl)c1)N1CCCC2(C1)NC(=O)N(Cc1ccccc1)C2=O (stereo not given)	-24%
Cc1ccccc1CN1CC[C@@H]2CN(S(C)(=O)=O)[C@@H]2C1	-3%
CC(C)(C)NC(=O)N1CCC2(CC1)C(=O)N(CC(=O)NCC1CCCO1)CN2c1ccccc1 (stereo not given)	i
OC1(c2csc(CN3CCOCC3)n2)CCN(C2CCCC2)CC1	22%[44.1 µM]
COc1ccc2[nH]cc(CCNC(=O)Nc3c(C)cccc3C)c2c1	i
COCCn1ncc(N2CCCC(CC(=O)Nc3ccccc3OC)C2)cc1=O (stereo not given)	12%
CN(C)Cc1cc(C[C@@H]2C[C@H](N(C)C)C2(C)C)no1	i
O=C(CCC1CCCN(Cc2cccnc2)C1)Nc1ccccc1F (stereo not given)	-22%
COc1ccc(S(=O)(=O)c2cn(C)c3ccc(C)cc3c2=O)cc1	21%
O=C(Nc1ccc(F)cc1)N1CCCC(Cn2c(C3CC3)nc3cccnc32)C1 (stereo not given)	i
CN(C)C(=O)c1nc(-c2ccc(Cl)cc2)c2ccccn12	-9%[44.1 µM]
O=C(O)C1(CC2CC2)CCCN(Cc2ncccn2)C1 (stereo not given)	-3%
CC(C)c1nc2c(c(-c3ccc(O)cc3)n1)CN(C(=O)c1ccc(C(F)(F)F)cc1)CC2	i
COCCN[C@@H]1C[C@@H]2c3[nH]c4ccccc4c3C[C@@H](C(=O)OC)N2[C@H](c2cccc(OC)c2)C1	5µM*
C=CCN1CC(C(=O)N2CCN(Cc3ccccc3C#N)CC2)CC1=O (stereo not given)	-2%
Cc1nc2ncccn2c1C(=O)N1CCC2(CCCN(C)C2=O)C1 (stereo not given)	-4%
Cc1noc(C)c1-c1cn(CCNS(=O)(=O)c2ccc(Cl)cc2)nn1	-21%
COc1ccc(CN2Cc3cc(NC(=O)c4ccccc4F)ccc3OC(C)C2=O)c(OC)c1 (stereo not given)	3.2µM*
COC(=O)[C@@H]1Cc2ncn(C(C)C)c2CN1C(=O)c1ccccc1	-2%[44.1 µM]
Cc1cc(C(=O)Nc2ccc([C@H]3OCC(=O)N(CC(=O)N(C)C)[C@@H]3CO)cc2)n(C)n1	i
COc1cccc2sc(=NC(=O)c3ccc(S(=O)(=O)N4CCCCC4)cc3)n(C)c12	1%
COc1ccc(CN2CC3(C2)NC(=O)c2ccccc2O3)cc1	-6%[44.1 µM]
COc1ccc(CN2CCc3nc(C(=O)Nc4ccc(Cl)cc4)oc3CC2)cn1	2.5µM*
SMILES	Pf Dd2 inh
O[C@@H]1C[C@@H](c2nc(Cc3ccc(F)cc3Cl)no2)N(Cc2ccc(OC(F)(F)F)cc2)C1	7.9µM*
COc1ccc(-c2cc3ccc(O)c(CN4CCOCC4)c3oc2=O)cc1	11µM*
CCOc1ccc(-c2cc3nc(C4CCN(C(=O)OC(C)(C)C)CC4)c(C(=O)Nc4c(C)cccc4C)cn3n2)cc1	2.5µM*
Cc1nn(C(=O)c2ccccc2)c(C)c1Sc1ccc(Cl)cc1	11µM*
Cc1cccc(-n2ncc(C(=O)N3CCOCC3)c2C2CCN(C(=O)OC(C)(C)C)CC2)c1	21%
Cn1c(CN2CCCCC2)nc2cc(NC(=O)c3ccc(Cl)cc3)ccc21	-14%
O=C(c1ccc(-n2ccnc2)cc1)N1CCN(c2cccc(Cl)c2)C(=O)C1	2%
Cc1nc2c(C)cccc2cc1C(=O)N1CCC2(CCNCC2)CC1	-17%
CCOc1ccc(C2NC(=O)N(CC(=O)NC3CCCC3)C3=C2C(=O)OC3)cc1 (stereo not given)	-25%
CC(=O)NC1CC2(CCN(C(=O)Cc3ccc(O)cc3)CC2)c2ccccc21 (stereo not given)	2%
COc1ccccc1CN1CCNc2cc(Nc3ccccc3)ncc2C1	6.3µM*
CC(=O)Nc1cccc(-c2cnc3n[nH]c(-c4ccc5c(c4)OCO5)c3n2)c1	2.5µM*
Cc1ccccc1OCC(=O)Nc1ccc2nc(SCCOc3ccccc3)sc2c1	-10%
Cc1cc(-c2ccnc(-c3nnc(C)n3-c3ccccc3)c2)ccn1	i
CCOC(=O)C1CCCN(c2c(C(=O)c3ccc(OCC)cc3)cnc3ccccc23)C1 (stereo not given)	i
CC(=O)Nc1ccc(-c2c(-c3cccc(C)c3)nn(-c3ccc(F)cc3)c2OC(C)=O)cc1	-17%
O=C(NC1CCCC1)N1CCC2(CC1)CC(N(C(=O)c1ccccc1)C1CC1)CCO2 (stereo not given)	i
CNC(=O)c1ccc2cncn2c1	-2%[44.1 µM]
